# About 83,000 compounds went through this panel and 20% of them were active in at least one assay; those are over-represented in the sample as a whole.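 Plates (96-well) were seeded with cells, treated with compound at one concentration, and incubated for 48 hours before percent growth was determined.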 A number with no mark means an inactive call. Activity calls are given as the source filed them.
# Test system: COLO 205 colon
# Assay: NCI-60 one-dose screen, 48 h (100 = growth as untreated, 0 = no growth, -100 = all killed)
# Conditions: 10 µM unless noted
# Method: Cells are grown in 96 well plates and exposed to the test compound for 48 hours. Compounds are tested at a single concentration, which is 10^-5 M for most compounds. The reported endpoint is percent growth (GI% or GIPRCNT), where numbers from 0 - 100% represent growth inhibition, and numbers from -100% - 0 represent cell death. For example, a value of 40 represents 60% growth inhibition. A value of 0 means no net growth occurred over the course of the experiment. A value of -40 indicates 40% of cells at the beginning of the experiment died by the end of the experiment. A value of -100 means all cells are dead at the end of the experiment.
# NCI-60 Human Tumor Cell Lines Screen was performed using the standard one-dose NCI protocol, which is described in more detail at https://dtp.cancer.gov/discovery_development/nci-60/default.htm.
# Compounds with GIPRCNT values below 10 were considered active. Activity score was based on GIPRCNT using the following formula: […]
# Score is 0 for GIPRCNT values of 100 or above, 50 for GIPRCNT values of 0, and 100 for GIPRCNT values of -100.
row,Structure (SMILES),growth
1,COc1cc(Cn2ccc3c2-c2oncc2CC3)cc(OC)c1,26.1%
2,Nc1ccc(S(=O)(=O)c2ccc(NO)cc2)cc1,111%
3,CCOC(=O)/C(C#N)=C(/CC)OCC,113%
4,CSc1nc(N)n2nccc2n1,105%
5,CC(=O)c1cc(Nc2cc(C)nc(N)n2)cc(C(C)=O)c1,117%
6,N/C(=N\O)c1ccncc1,103%
7,COc1ccc(NC(=O)/C=C(C)/C=C/C=C(C)/C=C/C2=C(C)CCCC2(C)C)cc1,33%
8,CC(=O)NNC(=O)c1sc(NC(C)=O)nc1C,108%
9,CCOP1(=O)CC(C)=C(Cl)C(P(=O)(O)O)C1 (stereo not given),110%
10,N=c1c2c(=O)n3c(nc2nc2sc4ccc(Cl)cc4n12)-c1ccccc1Sc1ccccc1-3,11.9%
11,CCCCCCCCC(=O)Nc1ccc(O)cc1,94.9%
12,COc1cccc2c1nc1cccc(OC)c1[n+]2[O-],77.9%
13,COC(=O)[C@H](Cc1cn(C)cn1)NC(=O)[C@@H](NC(=O)Nc1cc(C(F)(F)F)cc(C(F)(F)F)c1)C(C)(C)C,-74.6% [100 µM] (active)
14,CCC(CCCN1C(=O)c2ccccc2C1=O)Nc1cc(OC)cc2c(C)ccnc12 (stereo not given),104%
15,[2H]c1nc(=Nc2cc(NC(=O)C=C)c(N(C)CCN(C)C)cc2OC)[nH]c(-c2cn(C([2H])([2H])[2H])c3ccccc23)c1[2H],29.4%
16,Oc1ccc(N=Nc2ccc(N=Nc3ccccc3)cc2)cc1,84.8%
17,COc1ccc(-n2nnnc2-c2cn[nH]c2C(F)(F)F)cc1,96.8%
18,C=CCNC(=S)NNc1ccc([N+](=O)[O-])cn1,110%
19,Oc1ccc(CN(Cc2ccc(C(F)(F)F)cc2)Cc2ccc(O)c3ncccc23)c2cccnc12,19.6%
20,O=P(OCCCl)(OCCCl)C(O)c1ccccc1Cl (stereo not given),101%

row,Structure (SMILES),growth
1,CCCCCCCCCCCCCCCCCC(=O)Nc1ccc(O)cc1,93%
2,CCCCCCCCC/C(=N\NC(=O)c1ccncc1)c1ccc(O)c(O)c1O,27.6%
3,O=C(Nc1ccc(-n2cc(-c3ccncc3)c(-c3ccc(Cl)c(O)c3)n2)cc1)c1ccc(Cl)c(C(F)(F)F)c1,-1.56% (active)
4,O=C(OCC1CC2(Cl)C(Cl)=C(Cl)C1(Cl)C2(Cl)Cl)C1C(C(=O)OCC2CC3(Cl)C(Cl)=C(Cl)C2(Cl)C3(Cl)Cl)C2(Cl)C(Cl)=C(Cl)C1(Cl)C2(Cl)Cl (stereo not given),99.7%
5,O=C(/C=C1\C(=O)N(Cc2ccc([N+](=O)[O-])cc2)c2ccccc21)c1ccc(OCCN2CCCCC2)cc1,-49.5% (active)
6,c1ccc(-c2cn3ccnc3c(-c3ccc4ncn(C5CCCCC5)c4c3)n2)cc1,79.3%
7,CCCCCCCCCCCCCCCCNC(=O)Nc1ccc(C)c(NC(=O)NCCCCCCCCCCCCCCCC)c1,116%
8,CC(O)CCC(C)[N+](=O)[O-] (stereo not given),111%
9,O=C(Cc1ccccc1[N+](=O)[O-])c1ccc2c(c1)OCO2,116%
10,CCCC(=O)Nc1ccccc1C(=O)O,97%
11,CCc1c(C)c2ccc(OCC(=O)N=Nc3c(O)[nH]c4ccccc34)c(C)c2oc1=O,31.4%
12,COc1ccc(C2=NN(C(=O)c3cc(-c4ccc(C)cc4)nc4ccccc34)C(c3cc(-c4ccccc4)nn3-c3ccccc3)C2)cc1 (stereo not given),106%
13,O=C(NCCNCCO)c1cc([N+](=O)[O-])cc([N+](=O)[O-])c1O,110%
14,CCOC(=O)c1cc(-c2ccc(OC)cc2)[nH]c1NNC(=O)CCOC,109%
15,COc1cc(-c2c3c(cn2CCN2CCCCC2)-c2oncc2CC3)cc(OC)c1OC,103%
16,O=C1CCNC1,112%
17,O=C(N/N=C/c1coc2ccccc2c1=O)c1cc2oc(-c3ccccc3)cc2[nH]1,94.3%
18,COC1=CC(c2ccc[nH]2)=N/C1=C\c1[nH]c(C)c(C(=O)CCCCC(=O)NC(C)(C)C)c1C,44.4%
19,O=C(O)CC1Cc2ccccc2C1C(=O)O (stereo not given),114%
20,CC(=O)Nc1nc(C)c(C(=O)N/N=C/c2cccs2)s1,101%

# Source: PubChem BioAssay (NCI)
